Test results as given in publication PMC11006913.
Numbering of substitutions follows the chain as printed.

Each sequence was assayed against T1, SIX6 (Homo sapiens, UniProt O95475 114-200, L167I) (assay: PBM; 200 nM protein, PBS). Conditions: dsDNA, one strand shown.
T1 sequence: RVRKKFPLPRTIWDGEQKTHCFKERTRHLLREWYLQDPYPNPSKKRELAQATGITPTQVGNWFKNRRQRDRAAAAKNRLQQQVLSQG
In the case of CCAGTGCG, the binding signal is reported as 8.98 upbm affinity estimate (log intensity, higher = more binding, comparable within an allelic series). With GATATCCA the binding signal was 11.1 upbm affinity estimate (log intensity, higher = more binding, comparable within an allelic series). In the case of ATATCATG, the binding signal is reported as 11.1 upbm affinity estimate (log intensity, higher = more binding, comparable within an allelic series). In the case of CATGATCA, the binding signal is reported as 10.5 upbm affinity estimate (log intensity, higher = more binding, comparable within an allelic series). In the case of GTGATATA, the binding signal is reported as 11.3 upbm affinity estimate (log intensity, higher = more binding, comparable within an allelic series). With GGCCCCAA the binding signal was 8.91 upbm affinity estimate (log intensity, higher = more binding, comparable within an allelic series). In the case of AGTATCAT, the binding signal is reported as 11.5 upbm affinity estimate (log intensity, higher = more binding, comparable within an allelic series). With AGGGTATC the binding signal was 11.2 upbm affinity estimate (log intensity, higher = more binding, comparable within an allelic series). With AGGGCCCG the binding signal was 8.98 upbm affinity estimate (log intensity, higher = more binding, comparable within an allelic series). With GGCCTCCA the binding signal was 8.94 upbm affinity estimate (log intensity, higher = more binding, comparable within an allelic series). ACTGCCGG was tested, and the binding signal was 9.01 upbm affinity estimate (log intensity, higher = more binding, comparable within an allelic series). For GGCCCCGA, the binding signal was 9 upbm affinity estimate (log intensity, higher = more binding, comparable within an allelic series). GCCAGTCC was tested, and the binding signal was 9.04 upbm affinity estimate (log intensity, higher = more binding, comparable within an allelic series). With GCAGTGGC the binding signal was 8.87 upbm affinity estimate (log intensity, higher = more binding, comparable within an allelic series). For GCGCTGCC, the binding signal was 8.75 upbm affinity estimate (log intensity, higher = more binding, comparable within an allelic series). CCGGCGCC was tested, and the binding signal was 8.8 upbm affinity estimate (log intensity, higher = more binding, comparable within an allelic series). For CAGGGCGC, the binding signal was 9.09 upbm affinity estimate (log intensity, higher = more binding, comparable within an allelic series). For CCCCGAGG, the binding signal was 8.95 upbm affinity estimate (log intensity, higher = more binding, comparable within an allelic series). For AGCTCCGC, the binding signal was 9.05 upbm affinity estimate (log intensity, higher = more binding, comparable within an allelic series). In the case of GATATCAC, the binding signal is reported as 11.4 upbm affinity estimate (log intensity, higher = more binding, comparable within an allelic series). GATACCCC was tested, and the binding signal was 11.5 upbm affinity estimate (log intensity, higher = more binding, comparable within an allelic series). ACTGATAC was tested, and the binding signal was 11.3 upbm affinity estimate (log intensity, higher = more binding, comparable within an allelic series). For ATATACAC, the binding signal was 10.9 upbm affinity estimate (log intensity, higher = more binding, comparable within an allelic series). CGGCCTTC was tested, and the binding signal was 8.62 upbm affinity estimate (log intensity, higher = more binding, comparable within an allelic series). In the case of CCGGGGCC, the binding signal is reported as 9.14 upbm affinity estimate (log intensity, higher = more binding, comparable within an allelic series). In the case of AGCGGCGC, the binding signal is reported as 8.85 upbm affinity estimate (log intensity, higher = more binding, comparable within an allelic series). With CGGTATCA the binding signal was 11.3 upbm affinity estimate (log intensity, higher = more binding, comparable within an allelic series). In the case of GTATCAAA, the binding signal is reported as 11.4 upbm affinity estimate (log intensity, higher = more binding, comparable within an allelic series). With CAGTGGCC the binding signal was 8.99 upbm affinity estimate (log intensity, higher = more binding, comparable within an allelic series). GATATCTA was tested, and the binding signal was 11.1 upbm affinity estimate (log intensity, higher = more binding, comparable within an allelic series). With CCCTCTGC the binding signal was 8.98 upbm affinity estimate (log intensity, higher = more binding, comparable within an allelic series). With CGGCGGAA the binding signal was 8.84 upbm affinity estimate (log intensity, higher = more binding, comparable within an allelic series). For CAGTATCA, the binding signal was 11.2 upbm affinity estimate (log intensity, higher = more binding, comparable within an allelic series). For CGCAAGCG, the binding signal was 8.99 upbm affinity estimate (log intensity, higher = more binding, comparable within an allelic series). With AGGCGCCC the binding signal was 8.71 upbm affinity estimate (log intensity, higher = more binding, comparable within an allelic series). With CCGCCAGC the binding signal was 9.01 upbm affinity estimate (log intensity, higher = more binding, comparable within an allelic series). For ATGGCCGC, the binding signal was 8.86 upbm affinity estimate (log intensity, higher = more binding, comparable within an allelic series). With GGATATCA the binding signal was 11.4 upbm affinity estimate (log intensity, higher = more binding, comparable within an allelic series). For CTCGATAC, the binding signal was 10.6 upbm affinity estimate (log intensity, higher = more binding, comparable within an allelic series). With CGCAGCGC the binding signal was 9.07 upbm affinity estimate (log intensity, higher = more binding, comparable within an allelic series).

What follows are sequences tested against T2, SIX6 (Homo sapiens, UniProt O95475 114-200, L143V) (assay: PBM; 200 nM protein, PBS). Conditions: dsDNA, one strand shown.
T2 sequence: T1 sequence with L30V, I54L
For CCAGTGCG, the binding signal was 8.96 upbm affinity estimate (log intensity, higher = more binding, comparable within an allelic series). With GATATCCA the binding signal was 10.3 upbm affinity estimate (log intensity, higher = more binding, comparable within an allelic series). ATATCATG was tested, and the binding signal was 10.4 upbm affinity estimate (log intensity, higher = more binding, comparable within an allelic series). CATGATCA was tested, and the binding signal was 9.91 upbm affinity estimate (log intensity, higher = more binding, comparable within an allelic series). With GTGATATA the binding signal was 10.5 upbm affinity estimate (log intensity, higher = more binding, comparable within an allelic series). With GGCCCCAA the binding signal was 8.77 upbm affinity estimate (log intensity, higher = more binding, comparable within an allelic series). With AGTATCAT the binding signal was 10.5 upbm affinity estimate (log intensity, higher = more binding, comparable within an allelic series). AGGGTATC was tested, and the binding signal was 10.2 upbm affinity estimate (log intensity, higher = more binding, comparable within an allelic series). For AGGGCCCG, the binding signal was 8.79 upbm affinity estimate (log intensity, higher = more binding, comparable within an allelic series). GGCCTCCA was tested, and the binding signal was 8.93 upbm affinity estimate (log intensity, higher = more binding, comparable within an allelic series). With ACTGCCGG the binding signal was 9.11 upbm affinity estimate (log intensity, higher = more binding, comparable within an allelic series). For GGCCCCGA, the binding signal was 8.8 upbm affinity estimate (log intensity, higher = more binding, comparable within an allelic series). With GCCAGTCC the binding signal was 8.92 upbm affinity estimate (log intensity, higher = more binding, comparable within an allelic series). In the case of GCAGTGGC, the binding signal is reported as 8.89 upbm affinity estimate (log intensity, higher = more binding, comparable within an allelic series). In the case of GCGCTGCC, the binding signal is reported as 8.74 upbm affinity estimate (log intensity, higher = more binding, comparable within an allelic series). In the case of CCGGCGCC, the binding signal is reported as 8.98 upbm affinity estimate (log intensity, higher = more binding, comparable within an allelic series). CAGGGCGC was tested, and the binding signal was 8.83 upbm affinity estimate (log intensity, higher = more binding, comparable within an allelic series). CCCCGAGG was tested, and the binding signal was 8.89 upbm affinity estimate (log intensity, higher = more binding, comparable within an allelic series). In the case of AGCTCCGC, the binding signal is reported as 8.96 upbm affinity estimate (log intensity, higher = more binding, comparable within an allelic series). With GATATCAC the binding signal was 10.3 upbm affinity estimate (log intensity, higher = more binding, comparable within an allelic series). GATACCCC was tested, and the binding signal was 10.4 upbm affinity estimate (log intensity, higher = more binding, comparable within an allelic series). ACTGATAC was tested, and the binding signal was 10.3 upbm affinity estimate (log intensity, higher = more binding, comparable within an allelic series). ATATACAC was tested, and the binding signal was 10.4 upbm affinity estimate (log intensity, higher = more binding, comparable within an allelic series). In the case of CGGCCTTC, the binding signal is reported as 8.87 upbm affinity estimate (log intensity, higher = more binding, comparable within an allelic series). CCGGGGCC was tested, and the binding signal was 8.96 upbm affinity estimate (log intensity, higher = more binding, comparable within an allelic series). With AGCGGCGC the binding signal was 8.89 upbm affinity estimate (log intensity, higher = more binding, comparable within an allelic series). With CGGTATCA the binding signal was 10.3 upbm affinity estimate (log intensity, higher = more binding, comparable within an allelic series). In the case of GTATCAAA, the binding signal is reported as 10.5 upbm affinity estimate (log intensity, higher = more binding, comparable within an allelic series). With CAGTGGCC the binding signal was 8.9 upbm affinity estimate (log intensity, higher = more binding, comparable within an allelic series). In the case of GATATCTA, the binding signal is reported as 10.4 upbm affinity estimate (log intensity, higher = more binding, comparable within an allelic series). With CCCTCTGC the binding signal was 8.83 upbm affinity estimate (log intensity, higher = more binding, comparable within an allelic series). CGGCGGAA was tested, and the binding signal was 8.9 upbm affinity estimate (log intensity, higher = more binding, comparable within an allelic series). CAGTATCA was tested, and the binding signal was 10.2 upbm affinity estimate (log intensity, higher = more binding, comparable within an allelic series). In the case of CGCAAGCG, the binding signal is reported as 9.04 upbm affinity estimate (log intensity, higher = more binding, comparable within an allelic series). AGGCGCCC was tested, and the binding signal was 8.6 upbm affinity estimate (log intensity, higher = more binding, comparable within an allelic series). CCGCCAGC was tested, and the binding signal was 9.02 upbm affinity estimate (log intensity, higher = more binding, comparable within an allelic series). With ATGGCCGC the binding signal was 8.81 upbm affinity estimate (log intensity, higher = more binding, comparable within an allelic series). For GGATATCA, the binding signal was 10.4 upbm affinity estimate (log intensity, higher = more binding, comparable within an allelic series). With CTCGATAC the binding signal was 10 upbm affinity estimate (log intensity, higher = more binding, comparable within an allelic series). In the case of CGCAGCGC, the binding signal is reported as 8.94 upbm affinity estimate (log intensity, higher = more binding, comparable within an allelic series).
